# Assay outcomes (PubChem BioAssay)
# IL-1B inflam inh: qHTS for Inhibitors of Inflammasome Signaling: IL-1-beta AlphaLISA Primary Screen; THP-1 LPS/ATP IL-1B secretion, AlphaLISA, 16 h; active compounds read low; activity change, % at 57.5 µM; hit rate 4.7% among 360,000; in the data active means activity change below about -50%; inconclusive means mostly about -30% to -49%
#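 Secreted IL-1B measured by AlphaLISA bead assay after 16 h compound exposure of THP-1 cells; compounds (final up to 57.5 uM) added 1 h before LPS (250 ng/mL) and ATP (1.25 mM) stimulation; lower signal means less secretion.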
# ELG1 repair inh: qHTS screen for small molecules that inhibit ELG1-dependent DNA repair in human embryonic kidney (HEK293T) cells expressing luciferase-tagged ELG1; hit rate 2.3% among 330,000; AID 504467, 2011; Potency, µM (highest dose often 46.1 µM), without a hit: at the top dose activity change, negative = inhibition, hits mostly inhibitors; HEK293T ELG1-luciferase reporter, luminescence, 16 h; DNA damage induced by 5-fluorouridine; further: potency means the concentration at half of the fitted maximal effect; nearly all actives have a fitted effect of over 55% in size
#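 Cells (2,000 per well) received 5-fluorouridine plus test compound or DMSO and were incubated 16 hr at 37 °C, 5% CO2. Luciferase activity was read by luminescence 30 min after ONE-Glo addition; signal suppression marked inhibition of damage-induced ELG1 function.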
# DT40 TDP1 no CPT: qHTS for Inhibitors of human tyrosyl-DNA phosphodiesterase 1 (TDP1): qHTS in cells in absence of CPT; DT40 Tdp1-/- hTDP1 cells, no CPT, ATP luminescence, 48 h; hit rate 15% among 420,000; Potency, µM (top dose mostly 46.2 µM), inactives show at the highest dose activity change, negative = growth inhibition, hits mostly inhibitors; further: potency means the concentration at half of the fitted maximal effect; nearly all actives have a fitted effect of over 55% in size
#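 No-CPT arm: Tdp1-/-;hTDP1 DT40 cells (400/well) plus compounds, incubated ≥48 hr at 37 °C. Readout CellTiter-Glo luminescence.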
# TDP1 inh: qHTS Assay for Inhibitors of Tyrosyl-DNA Phosphodiesterase (TDP1) | recombinant TDP1, AlphaScreen DNA substrate cleavage | Tyrosyl-DNA phosphodiesterase 1 (Homo sapiens), Q9NUW8 | Potency, µM (top dose mostly 130 µM), without a hit: top-dose activity change, negative = inhibition, hits mostly inhibitors | hit rate 0.28% among 350,000; further: potency means the concentration at half of the fitted maximal effect; nearly all actives have a fitted effect of over 40% in size
# Target sequence (Q9NUW8 whole entry, looked up): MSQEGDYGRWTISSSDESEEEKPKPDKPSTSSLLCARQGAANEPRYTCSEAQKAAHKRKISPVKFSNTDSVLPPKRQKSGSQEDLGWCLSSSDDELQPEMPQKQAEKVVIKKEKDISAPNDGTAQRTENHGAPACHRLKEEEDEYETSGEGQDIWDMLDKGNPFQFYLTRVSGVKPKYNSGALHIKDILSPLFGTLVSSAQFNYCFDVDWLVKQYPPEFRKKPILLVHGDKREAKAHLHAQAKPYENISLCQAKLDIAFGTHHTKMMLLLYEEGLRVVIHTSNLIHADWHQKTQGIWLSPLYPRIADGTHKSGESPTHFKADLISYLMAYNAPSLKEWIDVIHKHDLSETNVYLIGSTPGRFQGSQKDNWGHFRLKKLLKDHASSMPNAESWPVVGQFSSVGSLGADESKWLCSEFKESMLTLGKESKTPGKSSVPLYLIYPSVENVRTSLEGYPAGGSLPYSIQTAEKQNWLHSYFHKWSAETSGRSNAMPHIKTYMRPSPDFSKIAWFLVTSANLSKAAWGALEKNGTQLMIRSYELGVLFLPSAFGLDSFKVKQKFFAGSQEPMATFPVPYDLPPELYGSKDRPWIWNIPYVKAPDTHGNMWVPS
#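 Here, a 5' biotin and 3' phosphotyrosine-FITC DNA oligonucleotide reports Tdp1 activity: intact substrate bridges AlphaScreen beads, while cleavage leaves a 3' phosphate and drops signal. All incubations at room temperature.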
# Giardia kill: Small Molecules that selectively kill Giardia lamblia: qHTS; AID 540267, 2011; hit rate 0.15% among 340,000; activity change, % at 7.66 µM, hits read low; Giardia lamblia trophozoite viability; in the data active means activity change below about -80%; inconclusive means between about -30% and that limit;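 further: parasites exposed to compound for two days anaerobically before the ATP read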
#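 Luminescence from cellular ATP indicates surviving trophozoites (100 cells/well) following 48 hrs anaerobic compound treatment at 37 deg C; signal develops 15-30 min at room temperature.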
# DT40 TDP1 CPT: qHTS for Inhibitors of human tyrosyl-DNA phosphodiesterase 1 (TDP1): qHTS in cells in presence of CPT; chicken DT40 Tdp1-/-;hTDP1 cells + 20 nM CPT, ATP luminescence, 48 h; Potency, µM (highest dose often 46.2 µM), without a hit: top-dose activity change, negative = growth inhibition, most hits filed as inhibitors; hit rate 12% among 420,000; further: potency means the concentration at half of the fitted maximal effect; nearly all actives have a fitted effect of over 55% in size
#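 Chicken DT40 Tdp1-/- cells stably complemented with human TDP1 were seeded at 400 cells/well in medium containing 20 nM camptothecin, exposed to pin-transferred compounds, and grown at 37 °C for at least 48 hr. Viability was read as ATP luminescence.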
# An asterisk follows results filed as active; i = inactive; u = inconclusive; x = not tested or not shown; ! = a repeat was not active; [ ] = another dose, or the depositor's remark. Shown are actives, neighbours in structure and some others; about 19% of the full set was active somewhere. Unless noted, the call rests on the fitted dose curve; in most records, active means well fitted curve in the direction sought with a large enough effect; inconclusive means small, poorly fitted or top-dose-only effect, or another doubt; inactive means no such curve, though single readings can be large; an effect the other way counts as inactive or inconclusive. On the % scale 0 is the no-effect control and ±100 the full control effect.
SMILES,IL-1B inflam inh,ELG1 repair inh,DT40 TDP1 no CPT,TDP1 inh,Giardia kill,DT40 TDP1 CPT
COc1ccccc1CNC(=O)CSc1nnc(C)c2c(C)n(-c3ccccc3)nc12,x,x,23.1µM*,0.0%,x,20.6µM*
Cc1cccc(-c2cc(NC(=O)c3ccccc3C)n(-c3ccccc3)n2)c1,x,x,-25.6%,8.1%,x,u
CSc1cccc(NC(=O)CN(C)S(=O)(=O)c2ccc3c(c2)n(C)c(=O)c(=O)n3C)c1,x,x,-24.6%,-1.3%,x,-15.9%
CC(C)Cn1c(N)c(C(=O)COC(=O)Cc2cccs2)c(=O)n(C)c1=O,i,-8.8%,23.1µM*,0.4%,5.5,18.4µM*
Cc1cc(C2=NNC(=Nc3ccccc3)SC2)c(C)n1C,-20.2,u,u,4.6%,9.8,u
CCc1ccc(S(=O)(=O)NCc2ccc(C(=O)NCCN(Cc3ccccc3)C(C)C)cc2)cc1,-11.6,x,13µM*,x,x,20.6µM*
O=C(Cc1cccs1)N/N=C\c1ccc([N+](=O)[O-])s1,6.8,14.6µM*,20.6µM*,6.9%,-85.0*,8.2µM*
COc1cccc(-c2cnc(NCc3ccccc3Cl)n2C)c1,x,x,u,7.1%,x,u
Cc1cc(C(=O)NCCc2ccc(Cl)cc2)c2c(C)nn(-c3ccccc3)c2n1,x,x,x,-4.2%,x,x
O=C(NNc1c2ccccc2nc2ccccc12)c1cccc(O)c1,-79.7*,14.6µM*,11.6µM*,10.5%,-2.4,u
CC1(OC(=O)c2ccc(Cl)nc2)C(=O)C=C2C=C3CCCN3C=C2C1=O (configuration not stated),52.9,4.8%,u,8.91µM*,-2.8,u
COc1ccccc1NS(=O)(=O)c1cccc(C(=O)N/N=C2\CC(=O)CC(C)(C)C2)c1,-2.8,5.8%,-13.9%,8.0%,3.2,1.6%
COc1ccccc1C(=O)Nc1ccc2nc(SCCOc3ccccc3C)sc2c1,x,x,18.4µM*,1.6%,x,16.4µM*
CN(Cc1ccccc1)c1cc2c(c3c1ccn3C)C1CCC2O1 (configuration not stated),-2.4,x,18.4µM*,x,x,u
COc1ccc(S(=O)(=O)NCC(c2cccnc2)N2CCN(c3ccccc3OC)CC2)cc1C (configuration not stated),-28.2,-2.5%,u,4.3%,-3.8,u
O=S(=O)(c1ccc2ccccc2c1)N1CCCCC1,1.1,4.6%,-16.2%,-3.3%,8.3,-5.7%
C/C(=N\NC(=O)c1ccc(Cn2cc([N+](=O)[O-])cn2)o1)c1cccc(NC(=O)C(C)C)c1,0.0,u,u,8.9%,8.3,u
COCCCNC(=O)c1ccc(-c2nc(CS(=O)(=O)c3ccc(C)cc3)c(C)o2)cc1,x,x,16.4µM*,-5.6%,x,u
CO[C@H]1C[C@@H]2CC[C@@H](C)[C@@](O)(O2)C(=O)C(=O)N2CCCC[C@H]2C(=O)O[C@H]([C@H](C)C[C@@H]2CC[C@@H](O)[C@H](OC)C2)CC(=O)[C@H](C)C=C(C)[C@@H](O)[C@@H](OC)C(=O)[C@H](C)C[C@H](C)/C=C/C=CC=C1C,x,x,0.0047µM*,x,x,0.0024µM*
Cc1cc(Cl)c(S(=O)(=O)N2CCCCCC2)cc1OCC(N)=O,-8.9,u,0.1%,2.2%,-20.3,-20.6%
COc1ccc(C2c3ccc(O)cc3Oc3ncn(CCN4CCOCC4)c(=N)c32)cc1OC (configuration not stated),u,-16.6%,-11.7%,2.7%,-10.4,-24.6%
CC(=O)C1=C(O)C(=O)N(Cc2ccccc2)C1c1ccc(Br)cc1 (configuration not stated),21.5,-8.9%,-21.4%,x,2.3,25.2%
COc1ccc2c(C)c(CCC(=O)NCc3ccc(Cl)cc3)c(=O)oc2c1C,x,x,u,2.5%,x,-22.1%
CN(C)CCCNc1nc2cc(-c3cccc(C(F)(F)F)c3)sc2c(=O)n1C,-65.8*,x,u,x,x,18.4µM*
COc1ccc(CCNc2oc(-c3cccc4ccccc34)nc2P(=O)(OC)OC)cc1OC,-15.4,u,14.6µM*,5.6%,0.7,u
SMILES,IL-1B inflam inh,ELG1 repair inh,DT40 TDP1 no CPT,TDP1 inh,Giardia kill,DT40 TDP1 CPT
Cn1c2ccccc2c2nnc(SCC(=O)Nc3cccc(C(=O)O)c3)nc21,11.2,9.6%,-5.3%,x,5.9,-7.6%
O=C(CNC(=O)c1ccco1)N/N=C/c1cc(Br)ccc1O,123.8,u,5.8µM*,-8.4%,20.8,2.91µM*
COc1ccc(-c2cn3nc(N4CCCC(C(=O)Nc5cc(C)ccc5C)C4)sc3n2)cc1 (configuration not stated),x,x,16.4µM*,-1.2%,x,23.1µM*
Cc1ccc(S(=O)(=O)c2cn(C)c3cc(N4CCN(c5ccccc5)CC4)c(F)cc3c2=O)cc1,x,x,7.31µM*,2.5%,x,u
CCOC(=O)CN[C@@H](C(=O)N1CC[C@H]1C(=O)NCc1ccc(/C(N)=N/O)cc1)C1CCCCC1,x,x,4.3%,x,x,-2.7%
CC(C)CC1C(=O)N(Cc2cn(CC3CCCCC3)nn2)CCS(=O)(=O)N1Cc1ccc(-c2ccc(Cl)c(Cl)c2)cc1 (configuration not stated),-11.1,x,16.4µM*,x,x,u
CCCn1c(CCC(=O)Nc2cc(OC)cc(OC)c2)nc2cccnc21,x,x,23.1µM*,6.4%,x,u
COc1ccc(Cn2c(=O)c3cccnc3n(Cc3ccc([N+](=O)[O-])cc3)c2=O)cc1,-14.9,u,-14.0%,5.0%,7.9,u
Cc1ccc(NC(=O)CSc2nc3ccc(NC(=O)c4ccco4)cc3s2)cc1,x,x,u,2.6%,x,u
CC(=O)N1CCC(C(=O)N2c3ccccc3N=C(c3ccc(C(F)(F)F)cc3)C2C(=O)NC(C)(C)C)CC1 (configuration not stated),37.8,x,u,x,x,u
O=C(NCc1ccc2c(c1)OCO2)c1cc(=O)[nH]c2ccccc12,16.4,-0.8%,-18.2%,6.2%,-7.3,-8.3%
Fc1c(F)c(C(F)(F)F)c(F)c(F)c1N/N=C\c1cccs1,-73.7*,-13.4%,18.4µM*,-1.0%,-11.0,16.4µM*
